# Values joined by “and” are separate entries in the source; they are usually repeats but may differ in a detail not shown here. Equal values may be shown once. Out of some 330,000 compounds screened, about 2,800 (0.85%) were called active. This excerpt belongs to a sample that is enriched for actives. Unmarked numbers belong to inactive results.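 How the source made its calls: active means mean inhibition across replicates of 60% or more, whatever share of single replicates reaches that level; inconclusive means some that reach 60%, reason not given; inactive means mean inhibition across replicates below 60%.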
# Test: inhibitors of MITF-dependent TRPM1 promoter reporter, primary screen, cell-based, SK-MEL-5, single point, luciferase (AID 488899)
# Conditions: SK-MEL-5 TRPM1 promoter luciferase, 24 h; at 12.5 µM; stronger effect = higher value
row,Compound,inhibition
1,O=C(O)CCn1cc(C=C2C(=O)NC(=S)NC2=O)c(-c2cccc(Br)c2)n1,4.06%
2,Cn1c(O)c(C=Nc2ccc3c(c2)CCC3)c(=O)n(C)c1=O,-24.2%
3,Cc1ccc(P(=S)(c2ccc(C)o2)N2CCOCC2)o1,-0.096%
4,N#Cc1ccc(Cn2cc(C(=O)c3ccco3)c3ccccc32)cc1,12.8%
5,COC1C(O)C(C)OC(OC2CCC3(C=O)C(CCC4C3CCC3(C)C(C5=CC(=O)OC5)CCC43O)C2)C1O (stereo not given),74.9% (active)
6,CC1C(=O)OC2CCN3CC=C(COC(=O)C(C)(O)C1(C)O)C23 (stereo not given),-1.22%
7,C[C@]12CCC3C(CC[C@H]4C[C@@H](O)CC[C@]34C)C1CC[C@@H]2O (stereo not given in full),6.32%
8,Fc1ccc(C2N3CCCN23)cc1 (stereo not given),5.89%
9,CCOc1ccc(-c2cc(C)[n+](CCN(CC)CC)c(-c3ccc(OCC)cc3)c2)cc1,69.6% (active)
10,CCN1c2nc3c(C)cccn3c(=O)c2CC2(C(=O)N(C)C(=O)N(C)C2=O)C1C (stereo not given),0.643%
11,CC1CC=CCC12C(=O)NC(=S)NC2=O (stereo not given),6.98%
12,CCC(C)(O)C(=O)OC1C(=O)OC2CC3C(C)=CC(=O)C(O)C3(C)C3C4(O)OCC23C1C(C)C4O (stereo not given),72.8% (active)
13,CC(=O)N(C1=NCCCS1)c1ccccc1F,6.66%
14,CN(C)C(=O)Oc1cc(OC(=O)N(C)C)cc(C(O)CNC(C)(C)C)c1 (stereo not given),-3.47% and -8.18%
15,C[C@]12CC[C@H](O)C[C@H]1CC[C@@H]1C2CC[C@]2(C)[C@@H](C3=CC(=O)OC3)[C@@H](O)C[C@]12O (stereo not given in full),80.6% (active)
16,O=C(c1ccccc1)C(O)(CN1CCCCC1)c1ccccc1 (stereo not given),3.2%
17,CC(=O)OC1C2(CC3N4C(=O)C5(CO)SSC4(CC31O)C(=O)N5C)OC(C)C(C)(C)C2=O (stereo not given),112% (active)
18,c1ccc(CCN2CCC3(CC2)OCCO3)cc1,9.66%

row,Compound,inhibition
1,COC(=O)C1=C(c2ccc3ccccc3c2)C[C@@H]2CC[C@H]1N2C(=O)NCCO,-9.09%
2,CCCCCCCCCCCCn1ccc(=N)cc1,80.1% (active)
3,CC(C)c1c(CN(C)C(C)Cc2ccccc2)n(C)n(-c2ccccc2)c1=O (stereo not given),9.81%
4,CC1=C2C(=O)C3C(CC=C4CC(OC5OC(O)C(O)C(O)C5CO)CCC43C)C2CCC12OC1CC(C)CNC1C2C (stereo not given),0.655%
5,OCC#CC[N+]1(CC#Cc2ccccc2)CCCC1,2.94%
6,CC1=CC(=Cc2sc3ccccc3[n+]2C)C=C(C)O1,69.6% (active)
7,CC1CNCCN1c1ccc(Cl)cc1 (stereo not given),-17.8%
8,COC(=O)C1=C(c2cccc(OCc3ccccc3)c2)C[C@@H]2CC[C@H]1N2C(=O)NCc1ccc(Br)cc1,-1.21%
9,Cc1cc2ccccn2c1C(C[N+](=O)[O-])c1c(F)cccc1Cl (stereo not given),7.17%
10,C[C@]12CCC3C(CC[C@H]4C[C@@H](O)CC[C@]34C)C1C[C@@H](O)[C@H]2O (stereo not given in full),2.08%
11,Cc1cccc(NC(=O)N2CC3CC(C2)c2cccc(=O)n2C3)c1 (stereo not given),-3.6%
12,COC(=O)C1=C(c2ccc(-c3ccccc3)c(F)c2)C[C@@H]2CC[C@H]1N2C(=O)NCc1ccc(F)cc1,-8.41%
13,O=c1c2ccccc2nc(/C=C/c2ccc(F)cc2)n1-c1ccccc1O,-2.83%
14,CC12CN3CC(C)(CN(C1)C3c1cccs1)C2 (stereo not given),-13%
15,Cc1nn(Cc2ccccc2Cl)c(Cl)c1C(=O)OC(C(=O)NC(N)=O)C(C)C (stereo not given),-9.08%
16,CN(C)C(=O)NC(O)C(Cl)(Cl)Cl (stereo not given),8.39%
17,NCCc1c[nH]c2ccc(O)cc12,12.6%

# From PubChem BioAssay AID488899 (Broad Institute, 2010)
